Test results as given in the supplement of paper PMC10646978.
± gives the standard deviation.

How the values were obtained:
Settings in all cases: modulator concentration 10 µM
[1] = tested on: RAW-Dual (murine macrophage reporter line); assay: NF-kB reporter (SEAP) activity fold change vs agonist alone; higher = enhanced NF-kB activity
Summary of the method: (§1)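 RAW-Dual murine macrophage reporter cells were plated at 50 000 per well in 384-well plates, pin-transferred compound to 10 μM final, and pre-incubated for 1 hour at 37 °C before a PRR agonist was added and the cells incubated overnight. NF-κB activity was read from supernatant SEAP with QUANTI-Blue at 620 nm absorbance, and IRF activity from Lucia luciferase with QUANTI-Luc by luminescence. Each signal was expressed as fold change by dividing by the mean agonist-only control on the same plate. Two replicate plates were averaged, with errors obtained by propagation.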

[2] = tested on: RAW-Dual (murine macrophage reporter line); assay: IRF reporter (Lucia luciferase) activity fold change vs agonist alone; higher = enhanced IRF activity
Summary of the method: as §1

[3] = tested on: RAW-Dual (murine macrophage reporter line); assay: viability score (confluency relative to resting cells, overnight) (fraction); higher = more viable, active = viable (0.7 or more)
Summary of the method: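 Compound was added at a final 10 μM to RAW-Dual macrophages in 384-well plates and left overnight. Confluency was imaged with IncuCyte, and two masks were generated in IncuCyte software over all imaged wells. Each viability score is confluency relative to resting cells, and a compound met the cutoff only when both masks were above 70% of resting cells.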

[4] = agonist: CpG ODN 1826 0.5 ug/mL

Row | Structure (SMILES) | NF-kB reporter [1, 4] | NF-kB reporter ([1]; agonist: LPS 0.1 ug/mL) | NF-kB reporter ([1]; agonist: MPLA […]) | IRF reporter ([2]; agonist: 3'3'-cGAMP 10 ug/mL) | IRF reporter ([2]; agonist: LPS 0.1 ug/mL) | IRF reporter ([2]; agonist: MPLA […]) | viability score [3]
1 | CC(C)Sc1ccc(CC(=O)NC2CCN(c3cc4c(nn3)CCCC4)CC2)cc1 | 0.556 ± 0.041 | 1.19 ± 0.11 | 1.02 ± 0.076 | 0.847 ± 0.04 | 1.26 ± 0.27 | 1.51 ± 0.47 | 0.973 (active)
2 | CCOc1ccccc1NC(=O)Nc1ccc2c(c1)CCC(=O)N2C | 1.91 ± 0.14 | 1.41 ± 0.11 | 0.99 ± 0.057 | 0.404 ± 0.025 | 0.282 ± 0.032 | 0.389 ± 0.079 | 0.933 (active)
3 | COC1(c2ccc(Cl)cc2)OC(=O)c2ccccc21 (stereo not drawn) | 0.805 ± 0.1 | 0.974 ± 0.052 | 1.07 ± 0.093 | 0.9 ± 0.052 | 1.06 ± 0.073 | 1.13 ± 0.16 | 0.992 (active)
4 | CCOc1ccc(NC(=O)N2C3C=CCC2CC3)cc1 (stereo not drawn) | 1.09 ± 0.42 | 0.941 ± 0.055 | 1.04 ± 0.075 | 0.943 ± 0.054 | 0.921 ± 0.13 | 1.1 ± 0.1 | 0.814 (active)
5 | CN(C)CCCN1c2ccccc2Sc2ccccc21.Cl | 0.791 ± 0.075 | 0.956 ± 0.12 | 1.25 ± 0.054 | 0.719 ± 0.051 | 0.994 ± 0.07 | 0.798 ± 0.069 | 0.534 (inactive)
6 | O=C(NCCCn1ccc2cccnc21)c1cccc(Br)c1 | 0.84 ± 0.042 | 1.12 ± 0.088 | 0.937 ± 0.045 | 0.839 ± 0.081 | 1.06 ± 0.12 | 1.03 ± 0.23 | 0.98 (active)
7 | CC(C)CN(C[C@@H](O)[C@H](Cc1ccccc1)NC(=O)O[C@H]1CO[C@H]2OCC[C@H]21)S(=O)(=O)c1ccc(N)cc1 | 1.74 ± 0.13 | 1.08 ± 0.054 | 1.85 ± 0.069 | 0.916 ± 0.053 | 1.04 ± 0.071 | 1.02 ± 0.1 | 0.997 (active)
8 | COC(=O)Nn1cnnc1 | 1.03 ± 0.17 | 1.08 ± 0.087 | 0.97 ± 0.095 | 0.984 ± 0.025 | 1.25 ± 0.22 | 1.39 ± 0.24 | 1 (active)
9 | Cc1ccc(C2(c3ccc(C)cc3)CC2C(=O)Nc2cccnc2)cc1 (stereo not drawn) | 0.883 ± 0.061 | 0.985 ± 0.076 | 0.82 ± 0.023 | 1.02 ± 0.036 | 1.01 ± 0.062 | 0.91 ± 0.14 | 0.998 (active)
10 | Cc1ccc(S(=O)(=O)NC(=O)NN2CC3CCCC3C2)cc1 (stereo not drawn) | 1.22 ± 0.17 | 1.17 ± 0.48 | 0.973 ± 0.061 | 0.901 ± 0.082 | 1.23 ± 0.46 | 1.14 ± 0.088 | 0.987 (active)
11 | O=C(O)c1cc(NC(=O)c2ccc(Cl)c([N+](=O)[O-])c2)cc(C(=O)O)c1 | 1.08 ± 0.11 | 0.973 ± 0.064 | 1.02 ± 0.045 | 1.03 ± 0.19 | 1.04 ± 0.088 | 1.08 ± 0.17 | 1 (active)
12 | CCCCN(CCCC)S(=O)(=O)c1ccc(N2CCCC2=O)c([N+](=O)[O-])c1 | 1.02 ± 0.12 | 1.07 ± 0.071 | 1 ± 0.062 | 0.975 ± 0.15 | 1.1 ± 0.13 | 1.13 ± 0.27 | 1 (active)
13 | CN(C/C=C/C#CC(C)(C)C)Cc1cccc2ccccc12 | 0.812 ± 0.066 | 0.987 ± 0.059 | 1.08 ± 0.095 | 1.12 ± 0.055 | 1.24 ± 0.078 | 1.27 ± 0.12 | 1.01 (active)
14 | N#Cc1c(N=Cc2ccc(O)cc2)sc2c1CCCC2 | 0.688 ± 0.055 | 0.94 ± 0.069 | 0.979 ± 0.11 | 0.713 ± 0.049 | 1.17 ± 0.22 | 1.23 ± 0.24 | 0.997 (active)
15 | COc1ccc(NC(=O)c2ccc(C(=N)N(C)C)cc2)c(C(=O)Nc2ccc(Cl)cn2)c1 | 0.892 ± 0.33 | 1.18 ± 0.061 | 1.1 ± 0.11 | 0.837 ± 0.043 | 1.05 ± 0.13 | 1.22 ± 0.26 | 0.994 (active)
16 | CCOC(=O)N1CCN(C(=O)CSc2ccc(-c3ccccc3)nn2)CC1 | 1.15 ± 0.086 | 1.05 ± 0.055 | 1.09 ± 0.06 | 0.931 ± 0.051 | 0.96 ± 0.1 | 0.906 ± 0.073 | 0.993 (active)
17 | Cc1c(C(=O)ON=C(N)c2ccncc2)cccc1[N+](=O)[O-] | 1.01 ± 0.08 | 0.996 ± 0.06 | 0.851 ± 0.069 | 0.421 ± 0.031 | 1.33 ± 0.099 | 1.23 ± 0.16 | 0.992 (active)
18 | C[C@@H](O[C@H]1OCCN(Cc2n[nH]c(=O)[nH]2)[C@H]1c1ccc(F)cc1)c1cc(C(F)(F)F)cc(C(F)(F)F)c1 | 0.545 ± 0.086 | 0.634 ± 0.031 | 0.806 ± 0.073 | 0.961 ± 0.045 | 1.29 ± 0.084 | 1.04 ± 0.09 | 1.02 (active)
19 | Cc1c(NC(=S)NC(=O)c2ccccc2[N+](=O)[O-])cccc1-c1nc2ccccc2s1 | 1.09 ± 0.087 | 1.07 ± 0.073 | 0.933 ± 0.064 | 0.88 ± 0.021 | 1.47 ± 0.2 | 1.07 ± 0.2 | 1.02 (active)
20 | Fc1ccc(Nc2nc(NN=Cc3c[nH]nc3-c3ccccc3)nc(N3CCOCC3)n2)cc1 | 0.537 ± 0.044 | 0.981 ± 0.071 | 2.12 ± 0.2 | 1 ± 0.1 | 1.57 ± 0.21 | 2.78 ± 0.4 | 0.875 (active)
21 | OCCN1CCN(CCCN2c3ccccc3C=Cc3ccccc32)CC1 [Prestw-1456] | 0.862 ± 0.066 | 1 ± 0.082 | 1.37 ± 0.053 | 0.807 ± 0.029 | 1.06 ± 0.049 | 1.49 ± 0.18 | 0.904 (active)
22 | CC(Oc1ccc(Cl)cc1)C(=O)NCc1cccnc1 (stereo not drawn) | 1.2 ± 0.11 | 0.981 ± 0.12 | 0.989 ± 0.096 | 1.05 ± 0.026 | 1.31 ± 0.17 | 1.17 ± 0.12 | 1.01 (active)
23 | COc1ccc(C(NC(=O)c2ccccc2F)c2ccc(OC)cc2)cc1 | 1.03 ± 0.17 | 1.08 ± 0.093 | 1.01 ± 0.095 | 1 ± 0.032 | 1.21 ± 0.27 | 1.24 ± 0.16 | 1 (active)
24 | O=C(NCCNC(=O)c1ccccc1Cl)c1ccc(NC(=O)C2CC2)cc1 | 0.924 ± 0.04 | 1.01 ± 0.084 | 1.67 ± 0.56 | 1.02 ± 0.052 | 1.36 ± 0.25 | 1.69 ± 0.5 | 0.98 (active)
